Data published in PubChem BioAssay (EPA / NIEHS).
Active and inactive are the calls of the source. How the source made its calls: active means hit-call score of the fitted dose curve at least 0.9, where 1 is the maximum; inactive means score below 0.9.

What was measured:
[1] = BSK_hDFCGF_SRB: Viability Assessment in the BioMAP Diversity Plus: hDFCGF Assay (AID 2283061); settings: primary human foreskin fibroblasts;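 further: cells exposed to compound for 24 h before the read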
Outline: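 Primary human foreskin fibroblasts; 24 h post-dose; fixed 10% TCA, stained 0.1% SRB, A560 read; total protein as overt cytotoxicity measure; curves fit bidirectionally vs DMSO control.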

[2] = read-out: TIMP metallopeptidase inhibitor 1 (TIMP1), TIMP1 (gene 7076); assay: BSK_hDFCGF_TIMP1: BioMAP Diversity Plus: hDFCGF Assay for TIMP metallopeptidase inhibitor 1 (TIMP1) Biomarker Activity (AID 2283062); settings: primary human foreskin fibroblasts; actives raise or lower the signal
Outline: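 ELISA readout of TIMP-1 from human dermal foreskin fibroblast cultures 24 h post-dosing. Curves were fitted in both directions against DMSO baseline, with SRB total-protein staining in parallel cultures as a cytotoxicity check.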

[3] = read-out: Monokine induced gamma interferon (MIG), CXCL9 (gene 4283); assay: BSK_hDFCGF_MIG: BioMAP Diversity Plus: hDFCGF Assay for Monokine induced gamma interferon (MIG) Biomarker Activity (AID 2283063); settings: primary human foreskin fibroblasts; actives raise or lower the signal
Outline: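 Fibroblasts (human foreskin, primary) dosed, 24 h, MIG by ELISA; fit bidirectional vs DMSO.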

[4] = read-out: Matrix Metallopeptidase 1 (MMP1), MMP1 (gene 4312); assay: BSK_hDFCGF_MMP1: BioMAP Diversity Plus: hDFCGF Assay for Matrix Metallopeptidase 1 (MMP1) Biomarker Activity (AID 2283064); settings: primary human foreskin fibroblasts; actives raise or lower the signal
Outline: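 MMP1 levels quantified by ELISA 24 h after dosing human dermal fibroblast cultures, with parallel SRB total-protein staining for overt cytotoxicity. Data fitted in both directions against DMSO baseline.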

[5] = read-out: Vascular cell adhesion molecule 1 (VCAM1), VCAM1 (gene 7412); assay: BSK_hDFCGF_VCAM1: BioMAP Diversity Plus: hDFCGF Assay for Vascular cell adhesion molecule 1 (VCAM1) Biomarker Activity (AID 2283065); settings: primary human foreskin fibroblasts; actives raise or lower the signal;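 on AC50: VCAM-1 protein level quantified by ELISA after 24 h chemical exposure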
Outline: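 ELISA read-out of VCAM-1 on human skin fibroblasts, 24 h post-dose; gain or loss of signal fitted bidirectionally against DMSO baseline.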

[6] = read-out: Plasminogen activator inhibitor-1 (PAI1), SERPINE1 (gene 5054); assay: BSK_hDFCGF_PAI1: BioMAP Diversity Plus: hDFCGF Assay for Plasminogen activator inhibitor-1 (PAI1) Biomarker Activity (AID 2283066); settings: primary human foreskin fibroblasts; actives raise or lower the signal
Outline: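 Human skin fibroblast cultures receive chemical for 24 h before PAI-1 is measured by ELISA; signal changes are fitted bidirectionally against DMSO-treated wells.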

[7] = read-out: Intercellular Adhesion Molecule 1 (ICAM1), ICAM1 (gene 3383); assay: BSK_KF3CT_ICAM1: BioMAP Diversity Plus: KF3CT Assay for Intercellular Adhesion Molecule 1 (ICAM1) Biomarker Activity (AID 2283067); settings: primary human keratinocytes with fibroblasts; actives raise or lower the signal
Outline: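 ELISA readout of ICAM-1; KF3CT human skin co-culture (keratinocytes + foreskin fibroblasts), 24 h post-dose; gain/loss fit vs DMSO baseline.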

[8] = read-out: Interferon-gamma inducible Protein 10 (IP10), CXCL10 (gene 3627); assay: BSK_KF3CT_IP10: BioMAP Diversity Plus: KF3CT Assay for Interferon-gamma inducible Protein 10 (IP10) Biomarker Activity (AID 2283068); settings: primary human keratinocytes with fibroblasts; actives raise or lower the signal
Outline: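 ELISA read-out of IP-10 after 24 h chemical dosing of human skin primary co-culture (keratinocytes, foreskin fibroblasts). Gain or loss of signal relative to DMSO, bidirectional curve fit.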

[9] = BSK_KF3CT_SRB: Viability Assessment in the BioMAP Diversity Plus: KF3CT Assay (AID 2283069); settings: primary human keratinocytes with fibroblasts;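 further: total protein by sulforhodamine B staining as a cytotoxicity measure; read 24 h after compound addition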
Outline: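 Cytotoxicity was gauged by SRB staining (0.1% SRB, 10% TCA fixation, 560 nm) of parallel cultures at 24 h. The cells were primary human skin keratinocytes co-cultured with fibroblasts, and activity was fitted in both directions against DMSO.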

[10] = read-out: Interleukin-1 alpha (IL1a), IL1A (gene 3552); assay: BSK_KF3CT_IL1a: BioMAP Diversity Plus: KF3CT Assay for Interleukin-1 alpha (IL1a) Biomarker Activity (AID 2283070); settings: primary human keratinocytes with fibroblasts; actives raise or lower the signal
Outline: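 IL-1a was detected by ELISA 24 h after chemical treatment of a co-culture of human skin keratinocytes and foreskin fibroblasts. Gain or loss of signal was fitted against the DMSO baseline.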

[11] = read-out: TIMP metallopeptidase inhibitor 2 (TIMP2), TIMP2 (gene 7077); assay: BSK_KF3CT_TIMP2: BioMAP Diversity Plus: KF3CT Assay for TIMP metallopeptidase inhibitor 2 (TIMP2) Biomarker Activity (AID 2283071); settings: primary human keratinocytes with fibroblasts; actives raise or lower the signal
Outline: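 Measurements come from ELISA detection of TIMP-2 at 24 hours in a dosed human keratinocyte and foreskin fibroblast co-culture. DMSO serves as negative control and baseline.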

[12] = read-out: Transforming growth factor beta 1 (TGFb1), TGFB1 (gene 7040); assay: BSK_KF3CT_TGFb1: BioMAP Diversity Plus: KF3CT Assay for Transforming growth factor beta 1 (TGFb1) Biomarker Activity (AID 2283072); settings: primary human keratinocytes with fibroblasts; actives raise or lower the signal
Outline: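 TGF-b1 ELISA on a 24 h dosed co-culture of human keratinocytes and foreskin fibroblasts; cytotoxicity tracked in parallel cultures by SRB staining.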

[13] = read-out: C-C motif chemokine 2 (Homo sapiens) (UniProt P13500); assay: BSK_KF3CT_MCP1: BioMAP Diversity Plus: KF3CT Assay for Monocyte Chemoattractant Protein 1 (MCP1/CCL2) Biomarker Activity (AID 2283073); settings: primary human keratinocytes with fibroblasts; actives raise or lower the signal
Outline: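 KF3CT skin co-culture (keratinocytes/foreskin fibroblasts), 24 h post-dose; MCP-1 by ELISA; gain/loss of signal fit bidirectionally vs DMSO baseline.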

[14] = read-out: Matrix Metallopeptidase 9 (MMP9), MMP9 (gene 4318); assay: BSK_KF3CT_MMP9: BioMAP Diversity Plus: KF3CT Assay for Matrix Metallopeptidase 9 (MMP9) Biomarker Activity (AID 2283074); settings: primary human keratinocytes with fibroblasts; actives raise or lower the signal;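 on AC50: MMP9 protein level quantified by ELISA in the co-culture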
Outline: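 MMP-9 quantified by ELISA after 24 h chemical treatment of primary human skin keratinocyte/fibroblast co-cultures; gain or loss fitted against DMSO, with parallel SRB staining (0.1% SRB, 560 nm) for overt cytotoxicity.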

[15] = read-out: urokinase plasminogen activator (uPA), PLAU (gene 5328); assay: BSK_KF3CT_uPA: BioMAP Diversity Plus: KF3CT Assay for urokinase plasminogen activator (uPA) Biomarker Activity (AID 2283075); settings: primary human keratinocytes with fibroblasts; actives raise or lower the signal
Outline: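 ELISA read-out of uPA 24 h after dosing human skin keratinocytes co-cultured with foreskin fibroblasts. Signal change fitted both ways relative to DMSO; sulforhodamine B on parallel cultures marks overt cytotoxicity.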

CD40, CD40 (gene 958) = assay: BSK_LPS_CD40: BioMAP Diversity Plus: LPS Assay for CD40 Biomarker Activity (AID 2283076); settings: primary human HUVEC with PBMC; actives raise or lower the signal
Outline: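 ELISA readout of CD40 in HUVEC/PBMC co-culture (BSK_LPS system), 24 h post-dosing; bidirectional curve fit, DMSO baseline; parallel SRB total-protein staining for cytotoxicity.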

[16] = read-out: E-selectin (Homo sapiens) (UniProt P16581); assay: BSK_LPS_Eselectin: BioMAP Diversity Plus: LPS Assay for Eselectin Biomarker Activity (AID 2283077); settings: primary human HUVEC with PBMC; actives raise or lower the signal
Outline: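 ELISA readout of E-selectin, 24 h post-dose, HUVEC + PBMC co-culture (LPS system). Gain or loss of signal vs DMSO baseline, bidirectional fit.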

[17] = read-out: Interleukin-8 (IL8), CXCL8 (gene 3576); assay: BSK_LPS_IL8: BioMAP Diversity Plus: LPS Assay for Interleukin-8 (IL8) Biomarker Activity (AID 2283078); settings: primary human HUVEC with PBMC; actives raise or lower the signal
Outline: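 HUVEC + PBMC co-culture, LPS-activated; test chemicals dosed, IL-8 read by ELISA at 24 h. Bidirectional curve fit vs DMSO baseline (gain or loss of signal).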

[18] = BSK_LPS_SRB: Viability Assessment in the BioMAP Diversity Plus: LPS Assay (AID 2283079); settings: primary human HUVEC with PBMC;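 further: total protein by sulforhodamine B absorbance as a cytotoxicity measure; measured one day after compound addition; fitted in both directions against DMSO so loss or gain of signal counts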
Outline: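 HUVEC + PBMC co-culture, LPS-stimulated; compound 24 h. 10% TCA fix, 0.1% SRB stain, A560. Bidirectional fit vs DMSO.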

[19] = read-out: Interleukin-1 alpha (IL1a), IL1A (gene 3552); assay: BSK_LPS_IL1a: BioMAP Diversity Plus: LPS Assay for Interleukin-1 alpha (IL1a) Biomarker Activity (AID 2283080); settings: primary human HUVEC with PBMC; actives raise or lower the signal
Outline: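 HUVEC/PBMC co-culture, LPS system; 24 h after dosing; IL-1a by ELISA; gain or loss of signal fitted bidirectionally vs DMSO baseline.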

Measured: AC50

E-selectin (Homo sapiens), sequence (P16581 whole entry, looked up): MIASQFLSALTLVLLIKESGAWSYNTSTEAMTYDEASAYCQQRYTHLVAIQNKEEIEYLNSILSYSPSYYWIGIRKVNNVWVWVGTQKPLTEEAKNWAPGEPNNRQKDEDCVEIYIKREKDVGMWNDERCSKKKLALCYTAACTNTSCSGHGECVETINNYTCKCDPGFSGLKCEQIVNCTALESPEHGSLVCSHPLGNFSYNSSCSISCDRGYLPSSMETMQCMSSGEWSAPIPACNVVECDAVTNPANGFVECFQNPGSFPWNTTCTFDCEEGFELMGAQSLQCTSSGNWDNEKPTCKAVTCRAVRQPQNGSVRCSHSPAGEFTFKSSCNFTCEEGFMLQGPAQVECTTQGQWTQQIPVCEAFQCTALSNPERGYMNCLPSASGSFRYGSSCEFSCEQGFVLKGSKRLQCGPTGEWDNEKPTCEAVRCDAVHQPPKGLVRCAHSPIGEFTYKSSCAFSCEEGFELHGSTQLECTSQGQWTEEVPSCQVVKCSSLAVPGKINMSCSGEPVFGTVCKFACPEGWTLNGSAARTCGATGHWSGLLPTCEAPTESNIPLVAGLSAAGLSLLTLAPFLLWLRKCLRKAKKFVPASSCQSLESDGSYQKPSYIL

CN(C)C(=O)C1(N2CCCCC2)CCN(CC[C@@]2(c3ccc(Cl)c(Cl)c3)CN(C(=O)c3ccccc3)CCO2)CC1
active: [1] 13.3 µM | [2] 24.8 µM | [3] 33.3 µM | [4] 29.2 µM | [5] 14.9 µM | [6] 12.3 µM | [7] 35.2 µM | [8] 31.3 µM | [9] 28.4 µM | [10] 34.3 µM | [11] 32.7 µM | [12] 29.8 µM | [13] 35 µM | [14] 25.5 µM | [15] 32.1 µM | CD40, CD40 (gene 958) 16.8 µM | [16] 29.2 µM | [17] 25.7 µM

O=c1ccc2ccccc2o1
not listed: [18] | [19]
inactive: all other assays above

Cc1ccc(C(C)C)cc1
not listed: [11] | [17] | [18] | [19]
inactive: all other assays above

Cc1ccc2oc(CN(Cc3ccccc3)C(=O)Nc3c(F)cc(F)cc3F)c(-c3ccc(Cl)cc3)c2c1
active: [6] 0.999 µM | [11] 26.4 µM
not listed: [17]
inactive: all other assays above

O=c1[nH]sc2ccccc12
active: [1] 7.21 µM | [2] 11.8 µM | [3] 5.92 µM | [4] 6.98 µM | [5] 1.82 µM | [6] 3.23 µM | [7] 20 µM | [8] 31.7 µM | [9] 35.7 µM | [10] 13.7 µM | [11] 32.2 µM | [12] 30.7 µM | [13] 30.4 µM | [14] 31.2 µM | [15] 33 µM | CD40, CD40 (gene 958) 7.06 µM | [16] 25.9 µM

CCCOC(=O)c1cc(O)c(O)c(O)c1
active: [3] 10.8 µM | [11] 1.49 µM | [12] 1.53 µM | [15] 3.97 µM
not listed: [17] | [18]
inactive: all other assays above
